Records with an inconclusive call do not appear. Activity calls are given as the source filed them. Calls follow the shape of the dose curve; as a rule, active = well fitted curve in the direction sought with a large enough effect; inconclusive = small, poorly fitted or top-dose-only effect, or another doubt; inactive = no such curve, though single readings can be large; an effect the other way counts as inactive or inconclusive.
Assays:
[1] = Quantitative High-Throughput drug screen in 47 multiple myeloma cell lines against the NCATS MIPE library collection: FR4_PLB cell viability assay (AID 1918924; also: nearly all actives have a fitted effect of over 35% in size; also: potency is read from the fitted curve at half-maximal effect)
In short: (§1)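 Approved and investigational drugs from MIPE 4.0 were added by pin tool to 500 cells per well. After 48 hours at 37C, ATP-based CellTiter-Glo luminescence indicated remaining viability.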

[2] = Quantitative High-Throughput drug screen in 47 multiple myeloma cell lines against the NCATS MIPE library collection: EJM_DSMZ cell viability assay (AID 1918926; also: nearly all actives have a fitted effect of over 30% in size; also: potency is read from the fitted curve at half-maximal effect)
In short: (§2)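 Viability readout: CellTiter-Glo luminescence following 5 min room-temperature incubation with reagent. Prior exposure: 48 h, 37C, humidified 5% CO2, 500 cells per well.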

[3] = Quantitative High-Throughput drug screen in 47 multiple myeloma cell lines against the NCATS MIPE library collection: ARP1_JJKsccF8 cell viability assay (AID 1918928; also: nearly all actives have a fitted effect of over 40% in size; also: potency is read from the fitted curve at half-maximal effect)
In short: (§3)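 CellTiter-Glo luminescence after 48 h exposure gives viability, scaled between DMSO-only (100%) and media-only (0%) controls. Library compounds are pinned onto 500 myeloma cells per well, incubated at 37C with 5% CO2.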

[4] = Quantitative High-Throughput drug screen in 47 multiple myeloma cell lines against the NCATS MIPE library collection: ARD_JJKsccE7 cell viability assay (AID 1918929; also: potency is read from the fitted curve at half-maximal effect)
In short: as §2

[5] = Quantitative High-Throughput drug screen in 47 multiple myeloma cell lines against the NCATS MIPE library collection: Karpas417_ECACC cell viability assay (AID 1918961); details: Karpas417 myeloma viability, CellTiter-Glo ATP luminescence, 48 h; viability (% of DMSO): at 45.8 µM (top of the series); also: potency is read from the fitted curve at half-maximal effect
In short: (§4)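 Inhibition of cell viability is measured here. Each line was plated at 500 cells per well, treated with MIPE 4.0 drugs, kept 48 hours at 37C, then assayed for ATP content by CellTiter-Glo luminescence.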

[6] = Quantitative High-Throughput drug screen in 47 multiple myeloma cell lines against the NCATS MIPE library collection: KHM11_PLB cell viability assay (AID 1918962); also: nearly all actives have a fitted effect of over 35% in size; also: potency is read from the fitted curve at half-maximal effect
In short: as §1

[7] = Quantitative High-Throughput drug screen in 47 multiple myeloma cell lines against the NCATS MIPE library collection: JIM3_ECACC cell viability assay (AID 1918963; also: nearly all actives have a fitted effect of over 35% in size; also: potency is read from the fitted curve at half-maximal effect)
In short: as §1

[8] = Quantitative High-Throughput drug screen in 47 multiple myeloma cell lines against the NCATS MIPE library collection: JJN3_DSMZ cell viability assay (AID 1918966; also: nearly all actives have a fitted effect of over 50% in size; also: potency is read from the fitted curve at half-maximal effect)
In short: as §2

[9] = Quantitative High-Throughput drug screen in 47 multiple myeloma cell lines against the NCATS MIPE library collection: H1112_PLB cell viability assay (AID 1918967; also: nearly all actives have a fitted effect of over 30% in size; also: potency is read from the fitted curve at half-maximal effect)
In short: as §2

[10] = Quantitative High-Throughput drug screen in 47 multiple myeloma cell lines against the NCATS MIPE library collection: Karpas25_ECACC cell viability assay (AID 1918968; also: nearly all actives have a fitted effect of over 35% in size; also: potency is read from the fitted curve at half-maximal effect)
In short: as §2

[11] = Quantitative High-Throughput drug screen in 47 multiple myeloma cell lines against the NCATS MIPE library collection: AMO1_DSMZ cell viability assay (AID 1918927; also: nearly all actives have a fitted effect of over 30% in size; also: potency is read from the fitted curve at half-maximal effect)
In short: as §2

[12] = Quantitative High-Throughput drug screen in 47 multiple myeloma cell lines against the NCATS MIPE library collection: Karpas620_DSMZ cell viability assay (AID 1918959); also: nearly all actives have a fitted effect of over 30% in size; also: potency is read from the fitted curve at half-maximal effect
In short: as §1

[13] = Quantitative High-Throughput drug screen in 47 multiple myeloma cell lines against the NCATS MIPE library collection: KMM1_JCRB cell viability assay (AID 1918960); also: nearly all actives have a fitted effect of over 30% in size; also: potency is read from the fitted curve at half-maximal effect
In short: as §3

[14] = Quantitative High-Throughput drug screen in 47 multiple myeloma cell lines against the NCATS MIPE library collection: JIM1_ECACC cell viability assay (AID 1918964; also: potency is read from the fitted curve at half-maximal effect)
In short: as §2

[15] = Quantitative High-Throughput drug screen in 47 multiple myeloma cell lines against the NCATS MIPE library collection: INA6_PLB cell viability assay (AID 1918965; also: nearly all actives have a fitted effect of over 55% in size; also: potency is read from the fitted curve at half-maximal effect)
In short: as §4

[16] = Quantitative High-Throughput drug screen in 47 multiple myeloma cell lines against the NCATS MIPE library collection: KMS27_JCRB cell viability assay (AID 1918970); also: nearly all actives have a fitted effect of over 30% in size; also: potency is read from the fitted curve at half-maximal effect
In short: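 KMS27_JCRB myeloma cells, 500 per well, exposed 48 h at 37 C, 5% CO2 to MIPE 4.0 compounds. Viability from ATP by CellTiter-Glo luminescence, normalized to DMSO (100%) and medium-only (0%) wells.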

[17] = Quantitative High-Throughput drug screen in 47 multiple myeloma cell lines against the NCATS MIPE library collection: KMS12PE_JCRB cell viability assay (AID 1918972); also: nearly all actives have a fitted effect of over 30% in size; also: potency is read from the fitted curve at half-maximal effect
In short: as §4

[18] = Quantitative High-Throughput drug screen in 47 multiple myeloma cell lines against the NCATS MIPE library collection: Delta47_JCRB cell viability assay (AID 1918925; also: nearly all actives have a fitted effect of over 45% in size; also: potency is read from the fitted curve at half-maximal effect)
In short: as §2

[19] = Quantitative High-Throughput drug screen in 47 multiple myeloma cell lines against the NCATS MIPE library collection: KMS20_JCRB cell viability assay (AID 1918973); also: nearly all actives have a fitted effect of over 45% in size; also: potency is read from the fitted curve at half-maximal effect
In short: as §2

[20] = Primary redox qHTS assay for identification of artifact compounds. (AID 1845223)
In short: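 Redox-cycling detection via DTT (250 uM final) oxidation coupled to Amplex Red (25 uM)/HRP (250 mU/mL) in HBSS. 15 min preincubation plus 30 min after DTT, room temperature. Ex/Em 525/598 nm; 4-parameter Hill fit against DMSO and 10 uM DA3003.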

COC1(CS(=O)c2ccccc2)CCN(CCc2c[nH]c3ccc(F)cc23)CC1 (stereo not drawn)
inactive: Potency [1] | Potency [2] | Potency [3] | Potency [4] | Potency [5] | Potency [6] | Potency [7] | Potency [8] | Potency [9]
active: Potency [10] 9.35 µM

CN1CCN(C(=O)O[C@H]2c3nccnc3C(=O)N2c2ccc(Cl)cn2)CC1
inactive: Potency [1] | Potency [2] | Potency [11] | Potency [12] | Potency [13] | Potency [6] | Potency [7] | Potency [14] | Potency [15] | Potency [9] | Potency [10] | Potency [16] | Potency [17]

COc1ccc(C(=O)c2c(C)n(CCN3CCOCC3)c3ccccc23)cc1
inactive: Potency [18] | Potency [2] | Potency [11] | Potency [3] | Potency [4] | Potency [13] | Potency [6] | Potency [7] | Potency [9] | Potency [16]

C#CCN(C)[C@H](C)Cc1ccccc1
active: Potency [8] 8.33 µM
inactive: Potency [1] | Potency [18] | Potency [3] | Potency [4] | Potency [12] | Potency [6] | Potency [7] | Potency [9] | Potency [10] | Potency [17] | Potency [19]

CCCC(C)(COC(N)=O)COC(=O)NC(C)C (stereo not drawn)
active: viability (% of DMSO) [5] 64.9%
inactive: Potency [18] | Potency [2] | Potency [11] | Potency [3] | Potency [12] | Potency [13] | Potency [14] | Potency [15] | Potency [9] | Potency [10] | Potency [16] | Potency [17]

CNC(=O)N1N=C(c2ccc(N)cc2)c2cc3c(cc2CC1C)OCO3 (stereo not drawn)
inactive: outcome [20] | Potency [9]
active: Potency [18] 1.48 µM | Potency [2] 11.8 µM | Potency [11] 1.87 µM | Potency [4] 2.35 µM | Potency [5] 1.87 µM | Potency [6] 2.96 µM | Potency [7] 4.69 µM | Potency [15] 1.18 µM | Potency [8] 1.32 µM | Potency [10] 9.35 µM | Potency [16] 3.32 µM | Potency [17] 2.35 µM

COC[C@H]1OC(=O)c2coc3c2[C@@]1(C)C1=C(C3=O)C2CCC(=O)[C@@]2(C)C[C@H]1OC(C)=O (stereo partly drawn)
active: Potency [1] 11.8 µM | Potency [18] 0.0469 µM | Potency [11] 8.33 µM | Potency [3] 1.48 µM | Potency [4] 14.8 µM | Potency [12] 4.69 µM | Potency [13] 7.43 µM | Potency [6] 3.32 µM | Potency [7] 4.69 µM | Potency [14] 8.33 µM | Potency [15] 2.35 µM | Potency [8] 10.5 µM | Potency [9] 2.64 µM | Potency [10] 0.526 µM | Potency [16] 14.8 µM | Potency [17] 16.6 µM

C[C@@H]1[C@@H](C(=O)C[C@H]2O[C@@H]3O[C@]4(C)CC[C@@H]5[C@H](C)CC[C@@H]([C@H]2C)[C@@]35OO4)O[C@@H]2O[C@]3(C)CC[C@H]4[C@H](C)CC[C@@H]1[C@@]24OO3
active: Potency [18] 0.235 µM | Potency [11] 0.0833 µM | Potency [3] 0.132 µM | Potency [4] 0.148 µM | Potency [12] 0.0418 µM | Potency [13] 0.0469 µM | Potency [6] 0.332 µM | Potency [7] 0.187 µM | Potency [15] 0.264 µM | Potency [8] 0.296 µM | Potency [9] 0.469 µM | Potency [10] 0.0526 µM | Potency [16] 0.166 µM | Potency [17] 0.0833 µM | Potency [19] 0.469 µM

CC1=C2C[C@@H]3[C@@H](CC=C4C[C@@H](O)CC[C@@]43C)[C@@H]2CC[C@]12O[C@H]1C[C@H](C)CN[C@H]1[C@H]2C
inactive: Potency [11] | Potency [3] | Potency [4] | Potency [12] | Potency [13] | Potency [7] | Potency [14] | Potency [15] | Potency [9] | Potency [10] | Potency [16] | Potency [17]
active: Potency [1] 10.5 µM | Potency [2] 8.33 µM | Potency [19] 0.0469 µM

C=C(C)[C@H]1Cc2c(ccc3c2O[C@@H]2COc4cc(OC)c(OC)cc4[C@@H]2C3=O)O1
active: Potency [1] 0.935 µM | Potency [18] 0.118 µM | Potency [2] 4.69 µM | Potency [11] 0.469 µM | Potency [3] 0.526 µM | Potency [4] 0.332 µM | Potency [12] 0.296 µM | Potency [13] 0.235 µM | Potency [7] 0.935 µM | Potency [14] 0.418 µM | Potency [15] 0.118 µM | Potency [8] 7.43 µM | Potency [9] 0.132 µM | Potency [10] 0.0469 µM | Potency [16] 0.296 µM | Potency [19] 0.332 µM

COc1ccc2c(c1OC)CN1CCc3cc4c(cc3C1C2)OCO4 (stereo not drawn)
inactive: Potency [9]
active: Potency [2] 20.9 µM | Potency [7] 16.6 µM | Potency [15] 18.7 µM | Potency [8] 16.6 µM | Potency [10] 18.7 µM | Potency [16] 20.9 µM

Cc1sc2c(c1C)C(c1ccc(Cl)cc1)=N[C@@H](CC(=O)OC(C)(C)C)c1nnc(C)n1-2
active: Potency [1] 0.332 µM | Potency [18] 0.743 µM | Potency [11] 0.0833 µM | Potency [3] 0.209 µM | Potency [4] 0.0418 µM | Potency [12] 0.132 µM | Potency [13] 0.0662 µM | Potency [6] 0.0083 µM | Potency [7] 1.66 µM | Potency [15] 0.0296 µM | Potency [8] 0.296 µM | Potency [9] 6.62 µM | Potency [10] 0.526 µM | Potency [16] 0.0526 µM | Potency [17] 0.0296 µM | Potency [19] 1.18 µM

CNCC(O)c1ccc(O)cc1 (stereo not drawn)
inactive: Potency [1] | Potency [18] | Potency [2] | Potency [11] | Potency [3] | Potency [4] | Potency [12] | Potency [6] | Potency [7] | Potency [14] | Potency [15] | Potency [9] | Potency [16] | Potency [17]
active: viability (% of DMSO) [5] 80.8%

C[C@@H]1[C@@H](CC(C[C@H]2O[C@@H]3O[C@]4(C)CC[C@@H]5[C@H](C)CC[C@@H]([C@H]2C)[C@@]35OO4)C[S+](=O)([O-])c2ccc(COC(=O)N(C)C)cc2)O[C@@H]2O[C@]3(C)CC[C@H]4[C@H](C)CC[C@@H]1[C@@]24OO3 (stereo partly drawn)
active: Potency [1] 0.209 µM | Potency [18] 0.235 µM | Potency [2] 0.187 µM | Potency [11] 0.118 µM | Potency [3] 0.0935 µM | Potency [4] 0.118 µM | Potency [12] 0.0418 µM | Potency [13] 0.105 µM | Potency [5] 0.132 µM | Potency [7] 0.264 µM | Potency [14] 0.0662 µM | Potency [15] 0.235 µM | Potency [8] 0.148 µM | Potency [9] 0.209 µM | Potency [10] 0.118 µM | Potency [16] 0.187 µM | Potency [17] 0.0833 µM | Potency [19] 0.264 µM

C[C@H]1O[C@@H](O[C@H]2[C@@H](O)C[C@H](O[C@H]3[C@@H](O)C[C@H](O[C@H]4CC[C@@]5(C)[C@H](CC[C@@H]6[C@@H]5CC[C@]5(C)[C@@H](C7=CC(=O)OC7)CC[C@]65O)C4)O[C@@H]3C)O[C@@H]2C)C[C@H](O)[C@@H]1O
inactive: outcome [20]

COC[C@@H](NC(C)=O)C(=O)NCc1ccccc1
inactive: Potency [1] | Potency [18] | Potency [2] | Potency [11] | Potency [4] | Potency [12] | Potency [13] | Potency [7] | Potency [8] | Potency [9] | Potency [16] | Potency [19]

Fc1ccc(C(OCCN2CCN(CCCc3ccccc3)CC2)c2ccc(F)cc2)cc1
active: Potency [1] 20.9 µM | Potency [18] 8.33 µM | Potency [2] 13.2 µM | Potency [3] 20.9 µM | Potency [6] 13.2 µM | Potency [7] 13.2 µM | Potency [15] 13.2 µM | Potency [8] 23.5 µM | Potency [9] 13.2 µM | Potency [10] 8.33 µM | Potency [19] 9.35 µM
inactive: Potency [11] | Potency [12] | Potency [13] | Potency [14]

Reference: PubChem BioAssay (NCATS)
